Reference: the supplement of paper PMC11732987, “Enantioselective OTUD7B fragment discovery through chemoproteomics screening and high-throughput optimisation” (Communications Chemistry, 2025)

Legend:
Test in all cases: log2 ratio of Biotin-Ahx-Ub-VS probe labelling (fragment/DMSO); higher = less target engagement (more negative = stronger competition), active = hit call of the paper (q ≤ 0.05, log2 ratio ≤ -1)
Conditions in all cases: compound concentration: 200 uM; treatment time: 3 h
[1] = target: USP34 (UniProt Q70CQ2)
Chain of USP34 (Q70CQ2 whole entry, the tested form may be a part): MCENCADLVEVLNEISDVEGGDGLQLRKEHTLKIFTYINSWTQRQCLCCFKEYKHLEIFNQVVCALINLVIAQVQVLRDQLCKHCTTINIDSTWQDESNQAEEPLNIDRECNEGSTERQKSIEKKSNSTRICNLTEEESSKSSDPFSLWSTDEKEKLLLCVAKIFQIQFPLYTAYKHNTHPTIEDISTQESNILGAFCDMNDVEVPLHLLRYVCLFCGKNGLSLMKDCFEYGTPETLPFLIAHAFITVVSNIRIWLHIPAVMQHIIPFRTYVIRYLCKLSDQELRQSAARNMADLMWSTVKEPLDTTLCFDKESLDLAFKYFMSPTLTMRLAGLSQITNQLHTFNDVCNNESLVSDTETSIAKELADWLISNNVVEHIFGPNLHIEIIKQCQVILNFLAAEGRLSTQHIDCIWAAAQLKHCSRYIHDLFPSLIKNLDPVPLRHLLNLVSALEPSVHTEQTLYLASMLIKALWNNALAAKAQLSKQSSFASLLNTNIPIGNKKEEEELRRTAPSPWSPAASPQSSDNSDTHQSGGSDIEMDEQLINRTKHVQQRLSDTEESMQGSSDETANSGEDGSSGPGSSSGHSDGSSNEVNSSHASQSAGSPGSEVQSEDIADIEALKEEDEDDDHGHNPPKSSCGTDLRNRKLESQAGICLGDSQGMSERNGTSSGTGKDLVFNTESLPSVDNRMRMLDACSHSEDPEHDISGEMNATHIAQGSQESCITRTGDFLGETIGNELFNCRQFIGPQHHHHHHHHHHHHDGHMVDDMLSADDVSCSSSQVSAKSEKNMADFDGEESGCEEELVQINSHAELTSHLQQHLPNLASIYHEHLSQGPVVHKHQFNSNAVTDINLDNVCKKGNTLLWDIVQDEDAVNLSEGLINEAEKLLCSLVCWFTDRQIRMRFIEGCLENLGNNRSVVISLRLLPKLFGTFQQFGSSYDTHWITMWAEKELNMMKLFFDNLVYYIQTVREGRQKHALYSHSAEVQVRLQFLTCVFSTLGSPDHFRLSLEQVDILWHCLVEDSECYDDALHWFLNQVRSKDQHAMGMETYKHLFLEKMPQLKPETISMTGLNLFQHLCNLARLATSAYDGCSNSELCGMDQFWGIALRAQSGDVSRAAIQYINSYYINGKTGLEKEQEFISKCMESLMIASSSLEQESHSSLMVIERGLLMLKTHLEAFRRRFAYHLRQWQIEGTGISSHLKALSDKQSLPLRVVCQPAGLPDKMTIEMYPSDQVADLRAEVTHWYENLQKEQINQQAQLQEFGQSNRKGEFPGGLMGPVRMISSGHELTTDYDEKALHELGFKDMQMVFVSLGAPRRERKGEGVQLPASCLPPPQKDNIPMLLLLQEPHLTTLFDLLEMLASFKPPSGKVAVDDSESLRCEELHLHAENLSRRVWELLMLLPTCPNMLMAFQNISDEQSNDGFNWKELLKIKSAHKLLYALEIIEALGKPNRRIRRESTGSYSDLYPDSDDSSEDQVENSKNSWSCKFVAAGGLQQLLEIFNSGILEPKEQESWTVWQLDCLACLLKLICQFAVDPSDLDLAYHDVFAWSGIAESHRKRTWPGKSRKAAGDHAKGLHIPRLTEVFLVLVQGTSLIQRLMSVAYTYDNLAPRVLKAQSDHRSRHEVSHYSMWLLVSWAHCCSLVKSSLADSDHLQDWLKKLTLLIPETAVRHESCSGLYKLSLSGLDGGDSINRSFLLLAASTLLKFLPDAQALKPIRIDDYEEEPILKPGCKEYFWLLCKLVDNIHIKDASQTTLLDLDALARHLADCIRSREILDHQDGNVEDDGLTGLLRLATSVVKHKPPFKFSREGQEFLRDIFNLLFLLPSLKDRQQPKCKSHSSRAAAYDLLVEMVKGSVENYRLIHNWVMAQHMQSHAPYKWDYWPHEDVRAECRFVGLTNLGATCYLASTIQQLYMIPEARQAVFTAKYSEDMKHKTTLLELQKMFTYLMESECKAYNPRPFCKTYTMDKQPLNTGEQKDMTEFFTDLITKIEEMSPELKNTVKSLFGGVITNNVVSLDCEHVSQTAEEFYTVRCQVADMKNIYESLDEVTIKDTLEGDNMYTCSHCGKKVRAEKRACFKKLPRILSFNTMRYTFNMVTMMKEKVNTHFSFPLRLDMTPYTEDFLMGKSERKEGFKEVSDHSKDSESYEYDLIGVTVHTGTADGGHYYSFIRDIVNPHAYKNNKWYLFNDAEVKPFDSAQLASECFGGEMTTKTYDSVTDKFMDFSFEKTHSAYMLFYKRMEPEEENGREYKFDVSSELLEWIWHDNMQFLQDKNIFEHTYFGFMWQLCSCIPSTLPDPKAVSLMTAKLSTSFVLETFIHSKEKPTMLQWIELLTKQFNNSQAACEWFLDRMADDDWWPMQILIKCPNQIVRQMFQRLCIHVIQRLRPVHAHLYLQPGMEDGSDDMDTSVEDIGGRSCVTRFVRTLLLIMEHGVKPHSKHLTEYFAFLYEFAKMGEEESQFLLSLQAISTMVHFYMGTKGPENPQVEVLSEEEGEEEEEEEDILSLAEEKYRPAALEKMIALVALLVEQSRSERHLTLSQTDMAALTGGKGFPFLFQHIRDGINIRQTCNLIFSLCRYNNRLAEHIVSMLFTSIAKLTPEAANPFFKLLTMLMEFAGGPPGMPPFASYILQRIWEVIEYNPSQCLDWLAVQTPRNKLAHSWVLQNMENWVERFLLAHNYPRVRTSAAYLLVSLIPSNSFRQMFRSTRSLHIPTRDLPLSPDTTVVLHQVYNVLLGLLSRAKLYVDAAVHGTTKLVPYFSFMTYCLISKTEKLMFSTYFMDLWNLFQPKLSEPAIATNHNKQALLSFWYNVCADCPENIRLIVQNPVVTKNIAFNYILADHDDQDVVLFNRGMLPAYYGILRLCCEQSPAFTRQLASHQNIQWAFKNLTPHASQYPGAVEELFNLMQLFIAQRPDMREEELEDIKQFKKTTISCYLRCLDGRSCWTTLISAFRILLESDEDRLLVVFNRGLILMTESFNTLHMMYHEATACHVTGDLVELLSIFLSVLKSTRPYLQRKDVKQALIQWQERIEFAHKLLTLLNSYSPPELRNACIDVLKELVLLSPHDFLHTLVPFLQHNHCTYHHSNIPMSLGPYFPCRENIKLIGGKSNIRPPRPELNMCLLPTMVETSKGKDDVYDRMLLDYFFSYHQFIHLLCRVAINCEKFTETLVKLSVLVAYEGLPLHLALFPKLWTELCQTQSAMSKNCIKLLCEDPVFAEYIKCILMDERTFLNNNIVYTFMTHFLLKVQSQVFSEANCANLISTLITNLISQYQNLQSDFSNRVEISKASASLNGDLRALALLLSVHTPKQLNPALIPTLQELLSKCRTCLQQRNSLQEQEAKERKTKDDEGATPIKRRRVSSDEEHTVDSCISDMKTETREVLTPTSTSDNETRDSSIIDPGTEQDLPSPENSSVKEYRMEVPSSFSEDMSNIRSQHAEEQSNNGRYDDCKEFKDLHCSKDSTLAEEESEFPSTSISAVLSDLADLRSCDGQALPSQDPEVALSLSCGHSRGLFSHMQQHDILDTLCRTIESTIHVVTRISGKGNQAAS
How it was run: (§1)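 Each value is an average log2 ratio of fragment to vehicle, tested by unpaired t-test. The underlying Spectronaut label-free quantities were global-median-normalised, and only proteins with ≥2 unique peptides were included. Triplicate HEK293T lysate samples (495 µg) were exposed to fragment at 200 µM or vehicle for 3 h, then to Biotin-Ahx-Ub-VS at 0.5 µM final for 1 h, before NeutrAvidin enrichment of labelled DUBs, LysC and trypsin digestion, and diaPASEF LC-MS/MS.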

[2] = target: T1, USP36 (UniProt Q9P275)
T1 sequence (whole entry): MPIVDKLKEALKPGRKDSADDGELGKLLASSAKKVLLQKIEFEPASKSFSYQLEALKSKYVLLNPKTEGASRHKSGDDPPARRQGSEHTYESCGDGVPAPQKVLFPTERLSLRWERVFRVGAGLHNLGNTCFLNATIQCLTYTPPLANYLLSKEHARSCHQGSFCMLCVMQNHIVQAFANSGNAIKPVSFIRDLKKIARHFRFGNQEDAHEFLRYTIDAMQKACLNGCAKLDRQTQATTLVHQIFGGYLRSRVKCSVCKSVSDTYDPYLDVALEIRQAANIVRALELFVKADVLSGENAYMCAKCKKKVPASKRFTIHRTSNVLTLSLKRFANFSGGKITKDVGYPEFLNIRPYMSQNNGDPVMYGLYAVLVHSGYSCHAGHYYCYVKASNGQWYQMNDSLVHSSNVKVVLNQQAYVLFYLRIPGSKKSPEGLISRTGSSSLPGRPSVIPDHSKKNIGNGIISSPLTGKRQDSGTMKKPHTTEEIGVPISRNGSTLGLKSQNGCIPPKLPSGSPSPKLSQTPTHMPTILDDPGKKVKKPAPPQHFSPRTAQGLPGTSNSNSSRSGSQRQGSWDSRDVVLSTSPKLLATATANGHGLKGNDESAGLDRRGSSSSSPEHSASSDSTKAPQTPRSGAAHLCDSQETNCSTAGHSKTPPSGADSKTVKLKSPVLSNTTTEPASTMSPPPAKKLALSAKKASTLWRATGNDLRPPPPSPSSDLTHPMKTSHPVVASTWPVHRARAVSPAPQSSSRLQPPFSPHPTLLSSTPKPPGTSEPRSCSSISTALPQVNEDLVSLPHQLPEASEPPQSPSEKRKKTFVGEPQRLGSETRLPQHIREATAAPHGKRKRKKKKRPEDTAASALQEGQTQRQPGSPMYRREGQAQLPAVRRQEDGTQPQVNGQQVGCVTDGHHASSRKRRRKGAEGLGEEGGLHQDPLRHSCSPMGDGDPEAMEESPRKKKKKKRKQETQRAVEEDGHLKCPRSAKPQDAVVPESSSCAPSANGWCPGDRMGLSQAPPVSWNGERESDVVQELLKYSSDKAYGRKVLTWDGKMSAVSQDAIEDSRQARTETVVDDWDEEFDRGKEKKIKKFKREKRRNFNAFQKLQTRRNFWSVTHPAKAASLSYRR
How it was run: as §1

[3] = target: T2, USP38 (UniProt Q8NB14)
T2 sequence (whole entry): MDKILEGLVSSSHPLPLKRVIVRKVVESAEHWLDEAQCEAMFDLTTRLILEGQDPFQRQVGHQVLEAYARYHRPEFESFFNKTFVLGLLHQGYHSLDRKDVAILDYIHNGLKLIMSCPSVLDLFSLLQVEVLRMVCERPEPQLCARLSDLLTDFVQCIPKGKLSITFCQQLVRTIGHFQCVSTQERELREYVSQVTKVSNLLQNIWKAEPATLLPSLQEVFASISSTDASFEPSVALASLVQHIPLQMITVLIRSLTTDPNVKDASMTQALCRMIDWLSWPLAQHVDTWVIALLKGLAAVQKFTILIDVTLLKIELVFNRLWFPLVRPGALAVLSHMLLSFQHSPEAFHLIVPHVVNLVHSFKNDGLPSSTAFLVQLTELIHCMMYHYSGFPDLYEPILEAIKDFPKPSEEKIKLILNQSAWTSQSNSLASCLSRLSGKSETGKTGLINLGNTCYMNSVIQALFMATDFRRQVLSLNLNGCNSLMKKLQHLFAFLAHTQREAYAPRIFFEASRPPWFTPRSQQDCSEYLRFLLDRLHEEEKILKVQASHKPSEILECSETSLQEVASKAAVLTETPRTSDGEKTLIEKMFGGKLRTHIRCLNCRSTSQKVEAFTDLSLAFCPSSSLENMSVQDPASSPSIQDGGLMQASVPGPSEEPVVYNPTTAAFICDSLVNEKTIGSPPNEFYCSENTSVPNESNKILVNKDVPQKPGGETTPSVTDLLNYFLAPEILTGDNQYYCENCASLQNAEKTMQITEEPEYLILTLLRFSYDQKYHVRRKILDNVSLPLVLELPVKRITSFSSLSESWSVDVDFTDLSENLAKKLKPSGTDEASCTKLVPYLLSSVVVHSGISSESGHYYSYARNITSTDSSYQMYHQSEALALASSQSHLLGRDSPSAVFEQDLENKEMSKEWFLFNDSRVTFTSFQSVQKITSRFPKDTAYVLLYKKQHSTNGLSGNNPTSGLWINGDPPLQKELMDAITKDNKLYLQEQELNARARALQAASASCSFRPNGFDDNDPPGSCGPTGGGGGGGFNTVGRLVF
How it was run: as §1

[4] = target: T3, USP39 (UniProt Q53GS9)
T3 sequence (whole entry): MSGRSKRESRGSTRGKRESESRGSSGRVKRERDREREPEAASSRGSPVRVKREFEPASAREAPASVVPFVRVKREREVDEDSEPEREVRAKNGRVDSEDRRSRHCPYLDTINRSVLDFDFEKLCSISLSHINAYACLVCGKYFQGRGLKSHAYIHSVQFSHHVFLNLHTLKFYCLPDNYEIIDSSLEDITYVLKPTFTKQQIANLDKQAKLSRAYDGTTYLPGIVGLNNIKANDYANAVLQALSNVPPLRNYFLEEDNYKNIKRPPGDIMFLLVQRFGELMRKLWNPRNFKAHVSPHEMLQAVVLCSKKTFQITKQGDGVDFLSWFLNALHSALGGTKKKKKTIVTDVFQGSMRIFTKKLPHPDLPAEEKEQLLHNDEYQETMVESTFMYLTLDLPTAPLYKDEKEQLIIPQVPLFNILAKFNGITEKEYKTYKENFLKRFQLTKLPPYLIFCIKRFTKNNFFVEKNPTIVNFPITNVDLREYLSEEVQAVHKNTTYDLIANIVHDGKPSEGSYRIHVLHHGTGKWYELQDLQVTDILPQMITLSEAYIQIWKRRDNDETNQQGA
How it was run: as §1

[5] = target: T4, USP4 (UniProt Q13107)
T4 sequence (whole entry): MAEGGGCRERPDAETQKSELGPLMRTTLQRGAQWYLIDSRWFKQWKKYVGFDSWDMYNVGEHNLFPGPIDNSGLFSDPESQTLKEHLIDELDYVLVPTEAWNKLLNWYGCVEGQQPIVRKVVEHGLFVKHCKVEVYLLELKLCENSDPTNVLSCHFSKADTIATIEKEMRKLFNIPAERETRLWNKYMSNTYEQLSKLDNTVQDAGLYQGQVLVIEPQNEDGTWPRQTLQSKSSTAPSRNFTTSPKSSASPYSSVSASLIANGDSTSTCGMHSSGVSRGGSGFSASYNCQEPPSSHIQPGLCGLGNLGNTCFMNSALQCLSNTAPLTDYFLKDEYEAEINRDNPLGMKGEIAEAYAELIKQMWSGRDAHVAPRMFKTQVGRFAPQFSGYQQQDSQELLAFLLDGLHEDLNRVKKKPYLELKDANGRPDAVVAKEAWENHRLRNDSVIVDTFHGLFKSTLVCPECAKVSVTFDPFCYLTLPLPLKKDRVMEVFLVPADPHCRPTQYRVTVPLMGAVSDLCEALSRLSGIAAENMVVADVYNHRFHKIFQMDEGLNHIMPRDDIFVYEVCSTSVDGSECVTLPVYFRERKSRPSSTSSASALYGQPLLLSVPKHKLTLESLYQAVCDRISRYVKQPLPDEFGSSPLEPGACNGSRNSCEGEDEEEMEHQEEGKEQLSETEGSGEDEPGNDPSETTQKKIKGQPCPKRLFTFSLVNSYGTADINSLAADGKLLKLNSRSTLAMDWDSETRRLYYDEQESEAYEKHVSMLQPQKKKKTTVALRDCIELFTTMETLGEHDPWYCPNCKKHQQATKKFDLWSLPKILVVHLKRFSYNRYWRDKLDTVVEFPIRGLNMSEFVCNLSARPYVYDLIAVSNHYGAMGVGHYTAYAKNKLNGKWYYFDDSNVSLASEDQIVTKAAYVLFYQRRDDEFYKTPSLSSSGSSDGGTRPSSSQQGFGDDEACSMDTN
How it was run: as §1

Measured: log2 ratio of Biotin-Ahx-Ub-VS probe labelling

CC(=O)C1CCCCN1C(=O)CCl (stereo not given)
inactive: [1] -0.216 | [2] -0.0205 | [3] -0.0979 | [4] -0.37 | [5] -0.0834
